# Hits are enriched below; roughly 4.2% of the tested compounds scored in any of these assays.
# PrPC surface inh – cell surface PrPC inhibition, primary TR-FRET screen. P04156. TR-FRET read-out. actives 0.43% (n = 370,000). inhibition, % at 13.8 µM; in the data active = inhibition above about 24%; also: 0% = median of the test wells and 100% = reference compound wells
# GDH-TPI counter-1 – inhibits GDH-TPI coupling enzymes, artifact for Mtb FBA screen. GDH-TPI coupled enzyme counterscreen, NADH absorbance. inhibition, % at 4.8 µM. actives 1.2% (n = 360,000); in the data active = inhibition above about 30%;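 also: 0% = DMSO wells and 100% = wells lacking the enzyme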
# BJeLR lethal – kills HRASV12-expressing BJeLR cells; inhibition, % (concentration not given with the values); actives 0.17% (n = 300,000); BJeLR (HRASV12) viability, CellTiter-Glo ATP luminescence, 48 h; in the data active = inhibition above about 50%
# Mtb FBA inh – inhibits M. tuberculosis FBA enzyme; purified M. tuberculosis FBA, fluorescence read-out; actives 2.3% (n = 360,000); P9WQA3; inhibition, % at 1 µM;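 also: 0% = vehicle and 100% = reference inhibitor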
# RecA intein inh – blocks M. tuberculosis RecA intein splicing; P9WHJ3; cell-free RecA intein splicing, fluorescence; inhibition, % (test concentration not listed); actives 0.75% (n = 290,000); in the data active = inhibition above about 30%;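 also: 0% = vehicle wells and 100% = reference inhibitor control wells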
# Target sequence (P9WHJ3 whole entry, looked up): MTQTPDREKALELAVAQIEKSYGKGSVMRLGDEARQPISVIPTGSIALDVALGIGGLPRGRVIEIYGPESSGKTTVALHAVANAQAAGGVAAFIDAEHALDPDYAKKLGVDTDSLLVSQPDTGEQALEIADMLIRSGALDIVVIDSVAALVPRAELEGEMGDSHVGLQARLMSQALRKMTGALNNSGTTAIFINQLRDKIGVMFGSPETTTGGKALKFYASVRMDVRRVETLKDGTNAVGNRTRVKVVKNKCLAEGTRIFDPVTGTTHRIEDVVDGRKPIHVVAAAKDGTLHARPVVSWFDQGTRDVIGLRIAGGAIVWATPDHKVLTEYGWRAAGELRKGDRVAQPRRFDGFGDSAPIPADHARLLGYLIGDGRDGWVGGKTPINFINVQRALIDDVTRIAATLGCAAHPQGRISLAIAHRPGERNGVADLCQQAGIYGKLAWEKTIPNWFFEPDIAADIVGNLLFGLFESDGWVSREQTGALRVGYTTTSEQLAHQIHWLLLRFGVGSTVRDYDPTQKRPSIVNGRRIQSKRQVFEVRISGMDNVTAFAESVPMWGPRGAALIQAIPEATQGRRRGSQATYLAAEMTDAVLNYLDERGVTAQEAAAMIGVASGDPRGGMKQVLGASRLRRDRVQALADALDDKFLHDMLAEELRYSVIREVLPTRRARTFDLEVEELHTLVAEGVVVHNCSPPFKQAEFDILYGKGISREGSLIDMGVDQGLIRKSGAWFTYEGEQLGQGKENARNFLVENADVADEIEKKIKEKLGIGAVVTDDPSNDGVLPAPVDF
# Mtb FBA confirm – Mtb FBA inhibition, confirmed; shares compounds with Mtb FBA inh; purified M. tuberculosis FBA, fluorescence read-out; inhibition, % at 1 µM; actives 78% (n = 5,600); AID 651616;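 also: 0% = vehicle wells and 100% = reference inhibitor wells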
# GDH-TPI counter-2 – inhibits GDH-TPI coupling enzymes, flagging Mtb FBA hits; shares compounds with Mtb FBA inh; GDH-TPI coupled enzyme counterscreen, fluorescence; inhibition, % at 1 µM; actives 81% (n = 5,600); AID 652141; in the data active = inhibition above about 10%
# * hit, by the source's call; / = no result shown; + = active, no number. Rule as the data show it, unless noted: active = inhibition above about 27%; inactive = the rest.
SMILES,PrPC surface inh,GDH-TPI counter-1,BJeLR lethal,Mtb FBA inh,RecA intein inh,Mtb FBA confirm,GDH-TPI counter-2
O=C(O)c1ccccc1-c1ccccc1C(=O)Nc1ccc2c(c1)oc(=O)c1ccccc12,3.5,29.9,/,33.5*,/,2.2,-3.3
CCOC(=O)C1CCN(C(=O)c2ccc(OC)cc2OC)CC1,-10.1,-4.1,0.1,-2.3,-1.3,/,/
O=C(c1ccoc1)N1CCN(c2cc(-c3ccccc3)nc3cc(-c4ccccc4)nn23)CC1,-2.6,5.2,/,39.4*,/,63.6*,59.5*
COc1ccc(-c2cc3ccccc3oc2=O)cc1,-17.7,13.0,4.5,60.3*,-1.3,+,+
O=C(Nc1cccnc1)c1cc2c(s1)-c1ccccc1OC2,-7.2,37.1*,8.0,73.4*,-37.2,70.7*,53.6*
COc1ccc2nc3c(C)n(C)ccc-3c2c1,0.3,4.1,/,56.9*,/,73.4*,49.4*
CCOC(=O)c1cc2c(=O)n3cccc(C)c3nc2n(CC2CCCO2)c1=NC(C)=O (stereo unspecified),6.8,5.6,4.1,79.3*,-1.5,90.3*,68.3*
CCCC[C@H]1C2CC(OC(=O)Nc3ccc4c(c3)OCO4)C(C2)[C@H]2CCCCN21 (stereo partly specified),-0.7,/,/,/,/,/,/
COc1cc2c(cc1OC)C(C)N(C(=O)c1cc3c(s1)-c1c(C)cccc1OC3)CC2 (stereo unspecified),-3.6,11.9,-10.3,30.6*,12.7,138.6*,97.0*
Fc1ccc(-c2cc3nc(-c4ccccc4)cc(N4CCN(CCN5CCOCC5)CC4)n3n2)cc1,0.5,10.6,3.4,49.1*,0.5,89.9*,72.0*
CCOC(=O)N1CCN(C(=O)c2ccc3nc4ccsc4c(=O)n3c2)CC1,-17.1,24.8,-3.9,29.1*,-2.2,3.6,7.1
N=c1c(C(=O)NC2CCCC2)cc2c(=O)n3ccccc3nc2n1C1CCCCC1,-21.3,8.2,-6.5,64.1*,-384.0,48.6*,41.5*
Cc1cc(C)c(S(=O)(=O)NCc2nc3nc(C)cc(C)n3n2)c(C)c1,-0.2,4.3,1.0,0.4,-1.8,/,/
COc1ccccc1CNC(=O)c1ccccc1N,/,-8.3,1.2,53.8*,-0.6,59.6*,51.1*
CC(C)N(C(=O)COC(=O)c1cc(Cl)cc(Cl)c1N)C(C)C,-2.3,0.6,-9.1,80.2*,4.0,5.6,3.0
CC(=O)c1sc(-c2ccccc2)cc1N,7.5,10.7,0.2,5.2,-3.2,/,/
O=C(c1ccc(F)c(F)c1)N1CCC(Oc2cccnc2)CC1,0.7,/,/,/,/,/,/
Cc1cccc2cc(C#N)c(NCCNC(=S)NCCCN3CCOCC3)nc12,-8.2,-5.7,0.5,30.6*,-31.6,145.8*,107.5*
CCCCn1c(=O)[nH]c(=O)c2c1nc(-c1ccc(OCC)cc1)n2CC,0.2,3.0,-11.2,9.4,-0.8,/,/
O=C(Nc1ccc(Cl)cc1Cl)OC1CCC12CCC(c1ccccc1)CC2 (stereo unspecified),-9.1,/,/,/,/,/,/
Cc1cc(OC(C)C(=O)NCC2CCC(C(=O)O)CC2)c2c(C)c(C)c(=O)oc2c1 (stereo unspecified),-0.8,9.8,0.7,8.7,-1.0,/,/
CCCOc1ccc2c(CC)cc(=O)oc2c1C,-6.2,18.4,-16.8,34.6*,-1.1,92.0*,79.9*
N#CCCn1cc(C(N)=O)c(-c2cccs2)n1,4.0,-6.1,-1.9,28.6*,-1.1,74.5*,62.8*
O=C(Nc1cc(Cl)ccc1F)C1CCCN(c2nnc(-n3cccc3)s2)C1 (stereo unspecified),3.3,/,/,/,/,/,/
Nc1ccc(C#Cc2c(-c3ccsc3)oc3ccc(N4CCOCC4)cc23)cc1,13.2,21.6,-4.7,40.8*,1.6,101.7*,74.9*
SMILES,PrPC surface inh,GDH-TPI counter-1,BJeLR lethal,Mtb FBA inh,RecA intein inh,Mtb FBA confirm,GDH-TPI counter-2
O=c1oc(CCCO)cc2ccc(C#Cc3ccsc3)cc12,4.1,1.2,/,57.4*,/,87.0*,73.1*
Clc1ccc(Br)c(-c2nc3ccccc3[nH]2)c1,19.0,10.0,/,9.3,/,/,/
O=C(Nc1ccc2c(c1)nc1n2CCN(Cc2ccccc2)C1)NC1CCCCC1,-1.5,8.1,-0.2,80.0*,13.1,16.1,11.0*
CNC(=O)c1cc2c(-c3ccccc3)nn(C)c2s1,-0.6,6.7,-7.3,72.8*,0.5,102.3*,79.7*
CN1Cc2nnn(Cc3ccccc3)c2-c2cc(N3CCCC3)ccc2S1(=O)=O,3.2,/,/,/,/,/,/
COC(=O)c1ccc(Cn2ccc3ccc(-c4ccc5ccn(C(=O)c6ccccc6)c5c4)cc32)cc1,-7.7,/,/,/,/,/,/
O=C(CN1CCc2onc(-c3ccc(-n4cc(C5=CCCCC5)nn4)cc3)c2C1=O)N1CCOCC1,-2.6,/,/,/,/,/,/
CCN(CC)S(=O)(=O)c1cccc(C(=O)N/N=C/c2ccc(N3CCOCC3)cc2)c1,-2.9,25.6,-0.2,28.4*,-1.6,-4.0,-2.5
CC1(C(=O)NCCc2ccccc2)Cc2c(-c3ccc4c(c3)OCO4)ccnc2O1 (stereo unspecified),10.3,-6.2,/,46.2*,/,59.1*,41.0*
Cn1nc(-c2ccc(Cl)cc2)c2cc(C(=O)NCCCN3CCCC3)sc21,2.2,13.0,45.6,35.2*,/,80.8*,70.7*
COc1cccc(/C=C2\CC3(OC(=O)c4ccc(Cl)cc4)CCCN2C3)c1 (stereo unspecified),7.8,/,/,/,/,/,/
CCCn1c(N)c(N(CCOC)C(=O)COC(=O)c2ccccc2NCCO)c(=O)[nH]c1=O,3.7,1.0,-10.8,90.5*,-4.6,122.3*,102.5*
O=C(OCC#CCSc1nnc(-c2cccc3ccccc23)o1)C1CCCC1,5.3,/,/,/,/,/,/
Cc1cc(N=O)no1,-14.1,/,/,/,/,/,/
COc1cccc(CN2CCN(Cc3cccc(Oc4ccccc4)c3)CC2)c1OC,-6.5,5.6,4.9,37.4*,7.9,3.1,-5.2
Cn1cccc1CC(=O)NN=C/C=C\c1ccco1,2.8,/,/,/,/,/,/
C#CCOC(=O)CCCN1C(=O)c2cccc3cccc(c23)C1=O,-21.7,22.1,/,32.4*,/,156.3*,121.1*
S=C(Nc1ccc(Cl)cc1)OC1CCC12CCC(c1ccccc1)CC2 (stereo unspecified),15.6,/,/,/,/,/,/
CN(C)CCCNC(=O)C[C@@H]1CC[C@@H]2[C@H](COc3ccc(NC(=O)c4cccc(F)c4)cc3C(=O)N2C)O1,-2.4,/,/,/,/,/,/
CCC(=O)c1ccccc1OCCCn1cncn1,-1.1,7.3,4.2,27.0*,/,112.2*,83.6*

# Screening results from PubChem BioAssay.
